Screens: PubChem BioAssay, National Center for Advancing Translational Sciences (NCATS)
An excerpt weighted towards active compounds, which were near 9.3% of everything screened.
HCV inhibitor: qHTS Assay for Inhibitors of Hepatitis C Virus (HCV). actives 3.4% (n = 340,000). Huh7.5.1 HCVcc-Cre infection, luciferase reporter, 44 h. Potency, µM (top dose mostly 41.8 µM), usual class: inhibitors
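Reporter virus HCVcc-Cre (~0.5 moi) infects cells exposed to compound; seeding density 1,000 cells/well with 4 h settling beforehand. Luminescence, 15 sec read, taken 44 h post-infection following a 15 min RT substrate incubation.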
VACV Venus inh: qHTS for Stage-Specific Inhibitors of Vaccinia Orthopoxvirus: Venus Reporter Primary qHTS | Vaccinia virus Venus reporter expression, fluorescence | Potency, µM (highest dose often 36.5 µM), actives largely listed as inhibitors | actives 0.46% (n = 330,000) | AID 720580, 2013; calls by dose curve; tested in A549 cells; note: nearly all actives have a fitted effect of over 30% in size
Vaccinia mCherry: qHTS for Stage-Specific Inhibitors of Vaccinia Orthopoxvirus: mCherry Reporter Primary qHTS; Potency, µM (series often up to 36.5 µM), hits mostly inhibitors; actives 0.63% (n = 310,000); Vaccinia virus mCherry reporter infection, fluorescence; AID 720579, 2013; calls by dose curve; tested in A549 cells; note: nearly all actives have a fitted effect of over 35% in size
HCMV antiviral: qHTS Assay for inhibitors of the human cytomegalovirus (HCMV); activity change, negative = inhibition, % at 57.5 µM; actives 4.5% (n = 410,000); AID 1259415, 2018; HFF cells, HCMV-luciferase reporter, 72 h; active compounds read low; in the data active = activity change below about -60%; inconclusive = no clear call, values can overlap the other calls; inactive = above about -39%
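Steps: HFFs plated, 16 h 37C; compounds added; HCMV-luciferase added to MOI 1 PFU/cell; 72 h 37C; OneGlo reagent, 5 min room temperature; luminescence read, normalized to controls.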
FMDV antiviral: High Throughput Screening for Foot and Mouth Disease Virus Antivirals | FMDV antiviral cell-based qHTS | Potency, µM (top dose mostly 57.9 µM), most hits filed as inhibitors | actives 1.2% (n = 410,000) | AID 1159524, 2015; calls by dose curve; tested in HEK293T cells; note: read-out not given here; nearly all actives have a fitted effect of over 45% in size
Sm TGR block: qHTS Assay for the Inhibitors of Schistosoma Mansoni Peroxiredoxins. Schistosoma mansoni thioredoxin glutathione reductase (TGR), Q962Y6. purified TGR, DTNB reduction, TNB absorbance 405 nm. Potency, µM (titrated, usually from 114 µM), hits mostly inhibitors. actives 3% (n = 360,000); note: nearly all actives have a fitted effect of over 60% in size
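Kinetic colorimetric format: TGR-catalysed, NADPH-driven DTNB reduction monitored via TNB absorbance. Enzyme dispensed at 20 nM; compound exposure 15 min at room temperature before reaction start.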
Numbers stand for hits; ! = a repeat was not active; [ ] = remark or other dose. Unless noted, calls come from the whole dose curve; as a rule, active = well fitted curve in the direction sought with a large enough effect; inconclusive = small, poorly fitted or top-dose-only effect, or another doubt; inactive = no such curve, though single readings can be large; an effect the other way counts as inactive or inconclusive.

`CCSc1nc2c(c(=O)[nH]1)C(c1cccs1)C(C(=O)OC)=C(C)N2` (stereo not given) gave HCV inhibitor inactive[8.37 µM], VACV Venus inh inactive, Vaccinia mCherry inactive, HCMV antiviral inactive, FMDV antiviral inactive and Sm TGR block inactive.
CCc1c(O)nc(SC2CC(=O)N(c3ccccc3)C2=O)[nH]c1=O (stereo not given) was read as HCV inhibitor inactive, VACV Venus inh inactive, HCMV antiviral inactive, FMDV antiviral inactive and Sm TGR block inactive.
NC(=O)N1c2ccccc2C=Cc2ccccc21 was read as HCV inhibitor inconclusive, VACV Venus inh inactive, Vaccinia mCherry inactive, HCMV antiviral inactive, FMDV antiviral inactive and Sm TGR block inactive.
`COc1ccc(-c2cc(C(=O)N(C)CC(=O)Nc3ccccc3C(F)(F)F)c3ccccc3n2)cc1OC` gave HCV inhibitor inconclusive, HCMV antiviral inactive and FMDV antiviral inactive.
Screening O=c1cc(-c2ccccc2)nc(Sc2ccc([N+](=O)[O-])cc2[N+](=O)[O-])[nH]1 returned HCV inhibitor inactive, VACV Venus inh inactive, Vaccinia mCherry inactive, HCMV antiviral inactive and FMDV antiviral 16µM.
For COC(=O)c1cnn(-c2nc(-c3ccccc3)cs2)c1N the results were HCV inhibitor inconclusive, VACV Venus inh inactive, Vaccinia mCherry inactive, HCMV antiviral inactive, FMDV antiviral inactive and Sm TGR block inactive.
COCc1c(C(=O)OCC(=O)N2c3ccccc3NC(=O)C2(C)C)oc2ccccc12 was read as HCV inhibitor inconclusive, HCMV antiviral inactive, FMDV antiviral 25.1µM and Sm TGR block inactive.
`Cc1cc(/C=N/n2cnnc2)c(C)n1-c1ccc(Cl)cc1` gave HCV inhibitor inactive, VACV Venus inh inactive, Vaccinia mCherry inactive, HCMV antiviral inactive, FMDV antiviral inactive and Sm TGR block inactive.
Screening O=C1NC(=O)N(Cc2ccccc2)C(=O)/C1=C\C=C\c1ccco1 returned HCV inhibitor inactive, VACV Venus inh inactive, Vaccinia mCherry inactive, HCMV antiviral -98.3, FMDV antiviral 25.1µM and Sm TGR block 10µM.
Screening COc1ccc2c(c1)[nH]c1c(N3CCN(Cc4ccc5c(c4)OCO5)CC3)ncnc12 returned HCV inhibitor inconclusive, VACV Venus inh inconclusive, Vaccinia mCherry inconclusive, HCMV antiviral inactive, FMDV antiviral 6.31µM and Sm TGR block inactive.
For CCC(=O)C1=C(c2cccc(OC)c2)N(C(=O)CC)n2c(nnc2C2CCCCC2)S1 the results were VACV Venus inh inconclusive, Vaccinia mCherry inactive, HCMV antiviral -92, FMDV antiviral inactive and Sm TGR block inactive.
Screening Cc1ccccc1Nc1c2c(nc3nncn13)CCC2 returned VACV Venus inh inactive, Vaccinia mCherry inactive, HCMV antiviral inactive, FMDV antiviral inactive and Sm TGR block inconclusive.
Screening Cc1ccc(-c2sc(C(=O)Nc3ccc(Br)cc3)cc2CC(=O)O)cc1 returned VACV Venus inh inactive, Vaccinia mCherry inactive, HCMV antiviral inactive, FMDV antiviral inactive and Sm TGR block inactive.
Cc1sc2ncnc(N3CCN(Cc4ccccc4)CC3)c2c1-c1ccccc1 was read as HCV inhibitor inconclusive, VACV Venus inh inactive, Vaccinia mCherry inactive, HCMV antiviral inactive, FMDV antiviral 28µM and Sm TGR block inactive.
`NNC(=O)c1cc(C2CC2)nc2ccc(Br)cc12` gave HCV inhibitor inconclusive, VACV Venus inh inactive, Vaccinia mCherry inactive, HCMV antiviral inconclusive, FMDV antiviral inactive and Sm TGR block inactive.
Screening Cc1cc(/C=N/n2cnnc2)c(C)n1-c1ccc(OCc2ccc(Cl)cc2Cl)cc1 returned HCV inhibitor 5.6µM, VACV Venus inh inconclusive, FMDV antiviral inactive and Sm TGR block inactive.
For Cc1ccc(Cn2c(=O)c3cccnc3n(CC(=O)Nc3cccc(C(F)(F)F)c3)c2=O)cc1 the results were HCV inhibitor inconclusive, VACV Venus inh inactive, Vaccinia mCherry inactive, HCMV antiviral inactive, FMDV antiviral inactive and Sm TGR block inactive.
For Fc1ccc(C(c2ccc(F)cc2)N2CCN(C/C=C/c3ccccc3)CC2)cc1 the results were HCV inhibitor 1.58µM!, VACV Venus inh inconclusive, Vaccinia mCherry inactive, HCMV antiviral inactive, FMDV antiviral inconclusive and Sm TGR block inactive.
For O=S(=O)(NCC(c1ccc2c(c1)OCO2)N1CCOCC1)c1ccc(Cl)cc1 (stereo not given) the results were HCV inhibitor inactive, VACV Venus inh inactive, Vaccinia mCherry inactive, HCMV antiviral inactive, FMDV antiviral inactive and Sm TGR block inactive.
CCC(C)NC(=O)c1ccc(NC(=O)C2=C(C)OCCS2)cc1 (stereo not given) was read as HCV inhibitor inactive, VACV Venus inh inactive, Vaccinia mCherry inactive, HCMV antiviral -61, FMDV antiviral inactive and Sm TGR block inactive.
ClCc1ncc(-c2ccc(Cl)cc2)o1 was read as HCV inhibitor inactive, VACV Venus inh inactive, Vaccinia mCherry inactive, HCMV antiviral inconclusive, FMDV antiviral inactive and Sm TGR block 25µM.
CC1(C)Cc2ccccc2C2=C(C(=O)N3CCCCCC3)C(=O)C(=O)N21 was read as HCV inhibitor inactive, HCMV antiviral inactive, FMDV antiviral inactive and Sm TGR block inactive.
`CC(C)(C)C(=O)/C=c1\[nH]c(=O)/c(=C\c2ccc(F)cc2)s1` gave HCV inhibitor inactive, VACV Venus inh 11.2µM, HCMV antiviral inactive, FMDV antiviral inactive and Sm TGR block inactive.
`Cc1ccc(N2C(N)=C(C#N)C(c3cccnc3)C3=C2CC(C)(C)CC3=O)cc1` (stereo not given) gave HCV inhibitor inconclusive, VACV Venus inh inactive, HCMV antiviral inconclusive, FMDV antiviral inconclusive and Sm TGR block 40µM.
CC(=O)Oc1ccc(C23c4ccccc4C2(OC(C)=O)c2cc(OC(C)=O)ccc23)cc1 (stereo not given) was read as HCV inhibitor 11.2µM, VACV Venus inh inactive, Vaccinia mCherry inactive, HCMV antiviral -70.0 and FMDV antiviral inconclusive.
For COc1ccc(C(c2c(C)[nH]n(-c3ccccc3)c2=O)c2c(C)[nH]n(-c3ccccc3)c2=O)cc1OC the results were HCV inhibitor inactive, VACV Venus inh inactive, Vaccinia mCherry inactive, HCMV antiviral inactive, FMDV antiviral inactive and Sm TGR block inactive.
Screening COc1ccccc1-c1cc(C(=O)NCc2ccccc2)c2c(-c3ccc(C)cc3)[nH]nc2n1 returned VACV Venus inh inactive, Vaccinia mCherry inactive, HCMV antiviral inactive, FMDV antiviral inactive and Sm TGR block inactive.
O=C(CCN1CCOCC1)NNC(=O)Nc1cccc(Cl)c1 was read as HCV inhibitor inactive, VACV Venus inh inactive, Vaccinia mCherry inactive, HCMV antiviral inactive, FMDV antiviral inactive and Sm TGR block inactive.
